# “And” between values parts separate entries of the source, which are not always exact repeats. Equal entries are not always repeated. Compounds without any hit were thinned out: in the full panel of roughly 83,000, 20% have a hit.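 Assay: single dose, 48 h. Readout: percent growth (0 = no net growth; negative = cell death). Active: <10.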 A number with no mark means an inactive call. The source made the active and inactive calls.
# Test system: MDA-MB-468 breast
# Assay: NCI-60 one-dose screen, 48 h (100 = growth as untreated, 0 = no growth, -100 = all killed)
# Details: 10 µM unless noted
row,SMILES,growth
1,C=C1C(=O)O[C@H]2[C@H]1CC/C(COC(=O)c1cccnc1)=C\CC[C@@]1(C)O[C@@H]21,17.6%
2,COc1ccc(/C=C(/C2=NCCN2)n2ccc3ccccc32)cc1,89.6%
3,N#CC1=C(N)Oc2c(sc3c(F)cccc23)C1c1ccc(F)cc1 (stereo not given),26.5%
4,COc1cccc2c1C(=O)c1c(O)c3c(c(O)c1C2=O)CC(O)(/C(C)=N/NC(=O)CCCCC(=O)N/N=C(\C)C1(O)Cc2c(O)c4c(c(O)c2C(OC2CC(N)C(O)C(C)O2)C1)C(=O)c1c(OC)cccc1C4=O)CC3OC1CC(N)C(O)C(C)O1 (stereo not given),-1.37% [5 µM] (active)
5,CCNC(=O)c1ccc2c(c1)nc(-c1ccc(Cl)cc1)n2-c1cc(C(C)(C)C)[nH]n1,32.8%
6,CC1=C[C@H]2c3c(c(O)c(O)c4oc5c(C)cccc5c(=O)c34)[C@H](c3cc(O)c(O)c4oc5c(C)cccc5c(=O)c34)[C@H]2C(C)(C)C1,21.6%
7,Cn1c(=O)c2[nH]c(CCCCC(=O)O)nc2n(C)c1=O,121%
8,O=S(=O)(NCCNc1nccc(-c2c(-c3ccc(F)c(O)c3)nc3sccn23)n1)c1ccc(Cl)cc1,19.5%
9,OCCN1CCN(CCO)CC1,107% and 103% and 105%
10,C=C1CCC[C@]2(C)CCC[C@H](C)[C@@H](OC(C)=O)[C@@H]3OC(=O)C(=C)[C@@H]3C[C@H]1O2,31.8%
11,CCNCCNc1cc(-c2ccc(Cl)cc2)c(C#N)c2nc3ccccc3n12,-45.3% (active)
12,COc1ccc(/C(C)=N/NS(=O)(=O)c2ccc(C)cc2)cc1OC,104%
13,CCN(CC)CCC(=O)c1ccc(OC)c2ccccc12,49.7%
14,S=c1nc(-c2ccccc2)oc(=NC2CCCCC2)n1C1CCCCC1,-42.1% (active)
15,Cc1nc(N)[nH]c(=O)c1C,103%
16,O=C(Cc1ccc(/C=C/C(=O)c2ncc[nH]2)cc1)Nc1ccc(Br)cc1,19.6%
17,COc1ccc(CCN2C(=O)CSC2=S)cc1OC,-2.77% (active)
18,Cc1cc2c(c(C)n1)CN(C(=O)Nc1nc(-c3cncs3)ccc1N)C2,110%
19,COc1c(Cl)cc(Cl)c2ccc(C=C3C(=O)NC(=S)NC3=O)nc12,108%
20,COc1ccc(-c2cc(/C=C3\C(=O)Nc4ccc(Cl)cc43)[nH]n2)cc1OC,108%

row,SMILES,growth
1,COc1ccc(/C=C(\C#N)c2ccccc2)cc1,91.2%
2,CNC(=O)c1cccc2cc(Oc3ccnc4cc(OCC5(N)CC5)c(OC)cc34)ccc12,74.6%
3,CN(C)c1ccc(C2C(C#N)=C(/N=C/c3ccccc3)Oc3c2ccc2ccccc32)cc1 (stereo not given),86.3%
4,O=C(NNC(=S)Nc1ccccc1)c1ccccn1,51.2%
5,CCN(CCN(C)C)C(=O)CNCc1cc(C(N)=O)ccn1,101%
6,COc1ccc(OC)c(NC(=O)c2sc3nc4c(cc3c2N)C(=O)CCC4)c1,37.5%
7,COc1ccc(C(=O)/C=C/c2cc(-c3cc(OC)c(OC)c(OC)c3)n[nH]2)cc1,-66.1% (active)
8,COc1cc(-c2nc3sccn3c2-c2ccnc(NCCNS(=O)(=O)c3ccccc3)n2)ccc1F,40.2%
9,CCC1NC(=O)c2cc(S(N)(=O)=O)c(Cl)cc2N1 (stereo not given),107%
10,O=C(CCl)n1nnnc1Cc1ccccc1,101%
11,CC1(C)CCCC2=C1C(=O)N(SC(Cl)(Cl)Cl)C2=O,79.6%
12,COC1OC(COS(=O)OC)C(O)C(O)C1OS(=O)OC (stereo not given),96.4%
13,O=c1cc(-c2ccccc2)nc(SCc2nc3cc(Cl)c(Cl)cc3[nH]2)[nH]1,116%
14,COc1cccc(Nc2nc(SC)nc(-c3cccc([N+](=O)[O-])c3)c2C#N)c1,81.2%
15,C=C(c1ccc(C(=O)O)cc1)c1cc2c(cc1C)C(C)(C)CCC2(C)C,109% and 103%
16,O=[N+]([O-])c1ccc(Oc2ccc(-c3ccccc3)cc2)cc1,71.4%
17,COc1ccc(-c2cnnn2-c2nonc2-n2cccc2)cc1OC,40.1%
18,CC(=O)c1ccc(N2C(=O)c3ccc(Oc4ccccc4)cc3C2=O)cc1,105%
19,CN(C)CCN(Cc1ccccc1)c1ccccc1,103%
20,Clc1ccc2[nH]cc(-c3nn4cc(-c5cccnc5)nc4s3)c2c1,98.1%

# Reference: PubChem BioAssay (NCI)
